Most compounds without a hit are left out; they make up all but 7.5% or so of the library.
SMN2 splice up = qHTS Assay for Enhancers of SMN2 Splice Variant Expression; HEK293 SMN2-luciferase splicing reporter, luminescence, 30-36 h; Potency, µM (series often up to 46.1 µM), without a hit: at the top dose activity change, positive = activation, hits mostly activators; 210,000 compounds, 2.8% hits; also: % of control where 0% means no effect; nearly all actives have a fitted effect of over 55% in size
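qHTS luciferase splicing reporter: luminescence rises when SMN2 exon 7 is included in transfected HEK293 cells. Compound exposure lasted 30-36 h at 37C, with 4.5 mM final sodium butyrate as control, followed by a ONE-Glo read.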
Rab9 promoter act = qHTS Assay for Rab9 Promoter Activators. Huh7 Rab9 promoter-luciferase reporter, luminescence, 24 h. Potency, µM (doses to about 9.22 µM), inactives show top-dose activation, negative = inhibition, hits mostly activators. 320,000 compounds, 2.8% hits; also: % of control where 0% means no effect; nearly all actives have a fitted effect of over 60% in size
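Stable Rab9-luc Huh7, 1500 cells/well, 2 h settle; cmpd in DMSO, 24 h, 37 °C/5% CO2; luciferase reagent 10 min RT; luminescence.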
NPC1 prom act = qHTS Assay for NPC1 Promoter Activators; 320,000 compounds, 2.4% hits; Potency, µM (highest dose often 9.22 µM), for the others: top-dose activation, most hits filed as activators; Huh7 NPC1 promoter luciferase reporter, 24 h; AID 485313, 2010; also: % of control where 0% means no effect; nearly all actives have a fitted effect of over 60% in size
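Cells: Huh7 expressing luciferase under the NPC1 promoter, 1500/well. Seeded 2 h, compound added, incubated 24 h at 37 °C. Luciferase reagent, 10 min ambient, then luminescence.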
ELG1 genotox = qHTS screen for small molecules that induce genotoxicity in human embryonic kidney (HEK293T) cells expressing luciferase-tagged ELG1; AID 504466, 2011; Potency, µM (series often up to 46 µM), for the others: at the top dose activity change, positive = activation, usual class: activators; 330,000 compounds, 1.3% hits; HEK293T ELG1-luciferase reporter, luminescence, 16 h; also: % of control where 0% means no effect; nearly all actives have a fitted effect of over 60% in size
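Screening used a luciferase reporter fused to human ELG1 in HEK293T cells. Luminescence was read on a CCD plate imager after 16 hr exposure and 30 min ONE-Glo incubation.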
FLuc modulator = qHTS profiling assay for firefly luciferase inhibitor/activator using purifed enzyme and Km concentrations of substrates (counterscreen for miR-21 project) | Luciferin 4-monooxygenase (Photinus pyralis), P08659 | purified FLuc, Km substrates, luminescence inhibition | Potency, µM (doses to about 57.5 µM), without a hit: at the highest dose activity change, negative = inhibition, hits mostly inhibitors | 360,000 compounds, 6.9% hits;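 also: plate controls were vehicle for no effect and reference inhibitor for full effect; nearly all actives have a fitted effect of over 55% in size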
Target sequence (P08659 whole entry, looked up): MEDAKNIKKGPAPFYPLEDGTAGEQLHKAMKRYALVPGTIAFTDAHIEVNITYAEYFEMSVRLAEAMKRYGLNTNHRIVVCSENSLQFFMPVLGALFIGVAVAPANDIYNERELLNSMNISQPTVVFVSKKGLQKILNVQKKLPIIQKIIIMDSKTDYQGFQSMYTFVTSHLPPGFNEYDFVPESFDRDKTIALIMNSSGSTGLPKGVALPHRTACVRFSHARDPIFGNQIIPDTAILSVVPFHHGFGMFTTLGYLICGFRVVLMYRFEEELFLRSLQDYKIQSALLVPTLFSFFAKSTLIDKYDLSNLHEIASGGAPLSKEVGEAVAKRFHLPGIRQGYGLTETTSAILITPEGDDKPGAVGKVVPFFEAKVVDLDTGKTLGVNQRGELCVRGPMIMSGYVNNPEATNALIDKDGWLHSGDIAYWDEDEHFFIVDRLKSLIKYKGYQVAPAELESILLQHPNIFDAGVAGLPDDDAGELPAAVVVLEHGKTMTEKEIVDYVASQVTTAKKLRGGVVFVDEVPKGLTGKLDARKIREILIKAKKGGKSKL
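Biochemical qHTS of compounds, final roughly 60 µM downward over six points, against 10 nM purified firefly luciferase using Km concentrations of substrates (10 uM D-luciferin, 10 uM ATP) in Tris acetate pH 7.5 buffer; luminescence output.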
* marks the source's active call; other numbers are inactive results; ? = inconclusive; nt = not tested or not shown; [ ] = dose if it differs, or a comment. Calls follow the shape of the dose curve; as a rule, active = well fitted curve in the direction sought with a large enough effect; inconclusive = small, poorly fitted or top-dose-only effect, or another doubt; inactive = no such curve, though single readings can be large; an effect the other way counts as inactive or inconclusive. Potency is read from the fitted curve at half-maximal effect.

SMILES | SMN2 splice up | Rab9 promoter act | NPC1 prom act | ELG1 genotox | FLuc modulator
O=c1[nH]cnc2scc(C3COc4ccccc4O3)c12 (stereo not drawn) | -8% | 17% | 9% | 5% | ?
CCC(=O)Nc1ccccc1Sc1ncnc2scc(-c3ccccc3)c12 | 15% | -1% | -1% | 1% | 0%
O=C(Nc1cccc(F)c1)Nc1ccc2c(c1)OCO2 | nt | 2.8µM* | 2.2µM* | ? | 7.6µM*
Cc1ccc(OCC(=O)Nc2cccc(C)n2)c(C)c1 | 23% | ? | ? | 4.1µM* | 4.3µM*
COc1cc(C(=O)NNC(=O)CNC(=O)c2ccc(Br)o2)cc(OC)c1OC | nt | -3% | -5% | 5% | 1%
O=C(/C=C/c1ccc(Cl)cc1Cl)Nc1cccc(S(=O)(=O)NC2=NCCCCC2)c1 | 15% | 19% | 22% | 6% | 2.4µM*
COc1ccc(NC(=O)c2sc3nc4c(cc3c2N)CCCCCC4)cc1OC | 1% | nt | nt | nt | -2%
CC(=O)N=c1sc2ccccc2n1C | -16% | 14% | -3% | 14% | -1%
Cc1ccc(CN2CC(C(=O)Nc3ccncc3)CC2=O)cc1 (stereo not drawn) | nt | 15% | -1% | -2% | 0%
COc1cc(N=Nc2ccccc2C(=O)O)ccc1O | nt | -10% | 0% | 1% | ?
CC(=O)Nc1ccc(NC(=O)c2cccc(-c3cc4ccccc4oc3=O)c2)cc1 | 10µM* | 3.2µM* | ? | 10% | ?
O=C(O)/C=C/C(=O)NCCc1ccccc1 | -3% | -1% | -2% | 0% | -4%
COc1ccc2oc(-c3ccc(C)c(NC(=O)COc4cc(C)cc(C)c4)c3)nc2c1 | 1% | nt | nt | nt | -1%
CN(C)c1ccc(/C=C2\CCC/C(=C\c3ccccc3)C2=O)cc1 | 18% | 24% | 28% | ? | 12µM*
O=C(CSCc1cnn(-c2ccccc2)c1-n1cccc1)NCc1ccccc1F | nt | nt | nt | nt | -13%
O=C(NCCc1cccc(Cl)c1)c1cccs1 | 16µM* | 1.8µM* | 2.2µM* | ? | 15µM*
CC1CCN(C(=O)CSc2nnc(-c3cccs3)o2)CC1 | nt | 21% | 13% | 20% | -14%
CC(NC(=O)c1cccc(NC(=O)c2nsc3ccccc23)c1)c1ccccc1 (stereo not drawn) | nt | nt | nt | nt | 3.8µM*
COc1ccc(/C(N)=N/OC(=O)CCCc2ccccc2)cc1OC | 13% | -7% | -1% | -1% | ?
C=C1C[C@@]23CC[C@H]4[C@@](C)(CCC[C@@]4(C)C(=O)OC4OC(CO)C(O)C(O)C4O)[C@@H]2CC[C@]1(OC1OC(CO)C(O)C(O)C1OC1OC(CO)C(O)C(O)C1O)C3 (stereo partly drawn) | nt | -8%[46.1 µM] | -5%[46.1 µM] | nt | nt
O=C(CSc1nc2c(c(=O)[nH]1)CCCC2)Nc1cccc(O)c1 | nt | nt | nt | nt | -1%
O=[N+]([O-])c1nn(-c2ccc3c(c2)OCCO3)n(O)c1=Nc1ccccc1 | -109% | -38% | -18% | -4% | 12µM*
COc1cc(OC)cc(C(=O)NC(C(=O)Nc2ccc3c(c2)OCCO3)C(C)C)c1 (stereo not drawn) | nt | 19% | 13% | 17% | ?
COc1ccccc1C(=O)Nc1cccc2cccnc12 | nt | ? | 24% | 8% | 17µM*
Cc1cc(OCC(=O)NNC(=O)c2ccncc2)ccc1C(C)C | nt | -4% | -2% | 2% | 8.5µM*
SMILES | SMN2 splice up | Rab9 promoter act | NPC1 prom act | ELG1 genotox | FLuc modulator
O=C(NCc1cccs1)C(=O)NCC1OCCCN1S(=O)(=O)c1ccccc1 (stereo not drawn) | 5.6µM* | 0% | -7% | -1% | 5%
O=C(N/N=C/c1ccc(N2CCOCC2)s1)c1ccc(NS(=O)(=O)c2cccs2)cc1 | nt | 12% | 9% | 1% | 27µM*
CCOC(=O)c1ccc(NC(=O)c2csc3c2CCCC3)cc1 | -7% | nt | nt | nt | ?
CC(=O)Nc1ccc2c(c1)nc1n2CCSC1 | -28% | -7% | 1% | 14% | -15%
COc1ccc(OC)c(S(=O)(=O)Nc2cccc(-c3ccc(N4CCCCC4)nn3)c2)c1 | nt | nt | nt | nt | 6µM*
COc1ccc(OC(=O)NCCc2ccccc2)cc1 | nt | 3.5µM* | 4µM* | ? | 15µM*
O=C(CN1C(=O)/C(=C/c2ccccc2F)Sc2ccccc21)NCC1CCCO1 (stereo not drawn) | nt | 0% | -2% | -9% | -12%
O=C(COc1ccccc1F)NNC(=O)c1ccc2c(=O)n3c(nc2c1)CCC3 | nt | 4% | -2% | 7% | -3%
CC(C)Cn1c(SCc2nc3ccccc3c(=O)[nH]2)nc2ccccc2c1=O | -31% | 0% | 0% | 0% | -1%
O=C(CSc1nnc2sc3ccccc3n12)c1ccco1 | 11µM* | ? | 23% | ? | 11µM*
Cc1sc2nc(-c3cccnc3)nc(Cl)c2c1-c1ccccc1 | ? | 17% | ? | 11% | 17µM*
COc1ccc(N=C2NC(=O)S/C2=C\c2ccc(N(C)C)cc2)cc1 | ? | ? | ? | ? | 21µM*
O=C(Cn1c(=O)sc2ccccc21)NCc1ccccn1 | 11µM* | 23% | 22% | 18µM* | ?
Cn1c(C(=O)Nc2ccc(OC(F)(F)F)cc2)cc2c(=O)n3ccccc3nc21 | nt | nt | nt | nt | -10%
Cc1ccc(C)c(Cn2nnc3c(=O)[nH]c(C4CCN(C(=O)c5ccco5)CC4)nc32)c1 | nt | -6% | 0% | 14% | 0%
O=C1NC(c2ccccc2Br)=N/C1=C\c1ccco1 | nt | ? | 13% | ? | 0.38µM*
COc1ccc(OCC(=O)N/N=C(\C)c2ccc(-n3ccnc3)cc2)cc1 | -19% | -3% | 1% | 0% | 6µM*
C/C(=N\OCc1cccc(C(=O)O)c1)c1ccc(Cl)cc1 | nt | 0.089µM* | ? | ? | 0.095µM*
N#C/C(=C(/O)c1ccccc1F)c1nc2cc(C(F)(F)F)ccc2s1 | nt | -11% | 1% | 1% | ?
